Assay outcomes: PubChem BioAssay, National Center for Advancing Translational Sciences (NCATS)
Only some compounds are listed: those with a hit (about 7.5% of all), similar ones and a draw of the others.
Rab9 prom act – qHTS Assay for Rab9 Promoter Activators; Potency, µM (top dose mostly 9.22 µM), without a hit: at the highest dose activation, negative = inhibition, usual class: activators; AID 485297, 2010; Huh7 Rab9 promoter-luciferase reporter, luminescence, 24 h; 320,000 tested, 2.8% active; also: % of control where 0% means no effect; nearly all actives have a fitted effect of over 60% in size
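Luciferase signal after 10 min detection reagent at ambient indicates Rab9 promoter upregulation; stably transfected Huh7 cells were treated 24 h with compound in DMSO at 37 °C, 5% CO2.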
FLuc modulator – qHTS profiling assay for firefly luciferase inhibitor/activator using purifed enzyme and Km concentrations of substrates (counterscreen for miR-21 project); Luciferin 4-monooxygenase (Photinus pyralis), P08659; purified FLuc, Km substrates, luminescence inhibition; Potency, µM (doses to about 57.5 µM), without a hit: at the highest dose activity change, negative = inhibition, most hits filed as inhibitors; 360,000 tested, 6.9% active; AID 588342, 2011;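 also: plate controls were vehicle for no effect and reference inhibitor for full effect; nearly all actives have a fitted effect of over 55% in size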
Target sequence (P08659 whole entry, looked up): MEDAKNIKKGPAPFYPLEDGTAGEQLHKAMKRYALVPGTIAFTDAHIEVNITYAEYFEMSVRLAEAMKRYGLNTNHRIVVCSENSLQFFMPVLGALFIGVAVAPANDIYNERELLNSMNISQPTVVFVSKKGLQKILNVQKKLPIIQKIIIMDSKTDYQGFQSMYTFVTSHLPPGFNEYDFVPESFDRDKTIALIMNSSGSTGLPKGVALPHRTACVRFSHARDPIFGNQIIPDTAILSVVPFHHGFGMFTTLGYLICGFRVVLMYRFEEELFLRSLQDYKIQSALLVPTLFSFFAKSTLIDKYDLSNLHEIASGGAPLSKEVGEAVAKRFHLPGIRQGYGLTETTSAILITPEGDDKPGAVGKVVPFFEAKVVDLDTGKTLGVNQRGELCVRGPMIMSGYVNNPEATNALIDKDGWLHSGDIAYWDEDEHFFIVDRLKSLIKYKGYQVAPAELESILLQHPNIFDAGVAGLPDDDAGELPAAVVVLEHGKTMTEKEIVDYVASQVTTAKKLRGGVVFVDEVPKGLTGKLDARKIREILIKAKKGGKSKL
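Purified P. pyralis luciferase (10nM final) with 10uM D-luciferin and 10uM ATP (Km levels) in 50mM Tris acetate pH 7.5, 10mM Mg acetate, 0.01% Tween-20, 0.05% BSA; qHTS 6-point titration, ~60 µM downward; luminescence read.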
ELG1 genotox – qHTS screen for small molecules that induce genotoxicity in human embryonic kidney (HEK293T) cells expressing luciferase-tagged ELG1; HEK293T ELG1-luciferase reporter, luminescence, 16 h; Potency, µM (top dose mostly 46 µM), without a hit: at the highest dose activity change, positive = activation, actives largely listed as activators; 330,000 tested, 1.3% active; AID 504466, 2011; also: % of control where 0% means no effect; nearly all actives have a fitted effect of over 60% in size
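HEK293T cells expressing luciferase-tagged ELG1 were exposed to compound or DMSO vehicle for 16 hr at 37 °C and 5% CO2. Luciferase activity was then measured with ONE-Glo after 30 min at room temperature.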
NPC1 promoter act – qHTS Assay for NPC1 Promoter Activators; Huh7 NPC1 promoter luciferase reporter, 24 h; Potency, µM (series often up to 9.22 µM), for inactives: top-dose activation, usual class: activators; 320,000 tested, 2.4% active; also: % of control where 0% means no effect; nearly all actives have a fitted effect of over 60% in size
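Compounds in DMSO were transferred onto Huh7 NPC1-luciferase reporter cells pre-incubated 2 h; after 24 h at 37 °C, Amplite reagent was dispensed and luminescence recorded 10 min later.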
SMN2 splice up – qHTS Assay for Enhancers of SMN2 Splice Variant Expression; HEK293 SMN2-luciferase splicing reporter, luminescence, 30-36 h; Potency, µM (doses to about 46.1 µM), inactives show at the top dose activity change, positive = activation, usual class: activators; AID 1458, 2008; 210,000 tested, 2.8% active; also: % of control where 0% means no effect; nearly all actives have a fitted effect of over 55% in size
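HEK293 cells carry an SMN2 […]–luciferase reporter in which exon 7 inclusion puts luciferase in frame. Cells were plated 10-12 h before compound addition, then incubated 30-36 h at 37C. ONE-Glo luminescence was read; sodium butyrate at 4.5 mM final served as control.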
The depositor's hits bear a star; ? = inconclusive; . = no result shown. Calls follow the shape of the dose curve; as a rule, active = well fitted curve in the direction sought with a large enough effect; inconclusive = small, poorly fitted or top-dose-only effect, or another doubt; inactive = no such curve, though single readings can be large; an effect the other way counts as inactive or inconclusive. Potency is read from the fitted curve at half-maximal effect.

SMILES	Rab9 prom act	FLuc modulator	ELG1 genotox	NPC1 promoter act	SMN2 splice up
COc1ccc(/C=C/c2nc3ccccc3c(=O)o2)cc1	0.089µM*	0.6µM*	0.82µM*	?	.
CCNC(=O)NC(=O)COC(=O)c1ccccc1SCC(=O)NC(=O)NCC	2.8µM*	5.4µM*	?	1.6µM*	8.9µM*
CCc1ccc2oc(-c3cc(N)ccc3Cl)nc2c1	2.5µM*	0.24µM*	2.1µM*	4µM*	?
Cc1ccc2[nH]c(C(=O)Nc3ccc(F)cc3)cc2c1	?	?	3%	?	.
CCC(=O)NCc1ccc2[nH]c(C)cc2c1	6%	-8%	-4%	-2%	6%
O=C(Nc1nnc(C2CC2)s1)c1ccc(Cl)nc1	?	12µM*	?	?	.
COC(=O)Cn1c2nc3ccccc3nc2c2cccc(C)c21	-4%	-3%	-3%	0%	.
Cc1cc(NCc2ccccc2Cl)n2nnnc2n1	-3%	-3%	-3%	-3%	-10%
COc1ccccc1C(=O)Nc1cccc(-c2cn3ccsc3n2)c1	13%	4.3µM*	-7%	9%	18%
C/C=C(\C)CN1CCC(n2nccc2NC(=O)c2ccc3c(c2)OCO3)CC1	-6%	0%	0%	-4%	.
COc1ccc(-c2ccc(SCC(=O)NC3CCCCC3)nn2)cc1OC	?	5.4µM*	9%	27%	.
COc1ccc(CCNC(=O)CCSc2nc(-c3ccco3)cc(C(F)(F)F)n2)cc1	6%	3%	-7%	4%	-14%
O=C(Cn1c(/C=C/c2ccccc2)nc2ccccc21)Nc1ccc(F)cc1	?	4.8µM*	?	21%	?
Oc1ccc2cc(SSc3ccc4cc(O)ccc4c3)ccc2c1	.	.	.	.	-40%
CCOc1ccccc1CNS(=O)(=O)c1ccc(-c2coc(C)n2)cc1	.	2%	.	.	.
O=C(NNC(=O)c1cc(-c2ccncc2)nc2ccccc12)c1ccccc1F	1%	24µM*	0%	2%	.
CC(C)C[C@H]1CN=C(N(C)C)N1CCCCc1ccccc1	-9%	5%	-30%	-3%	.
Cc1ccc2oc(-c3cc(NC(=O)c4ncn[nH]4)ccc3O)nc2c1	2%	2.7µM*	0%	-3%	.
CC1CCN(c2nc3ccc(C(=O)NC(C)C)cc3s2)CC1	.	1.7µM*	.	.	0.79µM*
COc1cc(C(=O)NCc2ccncc2)cc(OC)c1OC	-1%	1%	4%	-1%	.
N/C(=N\N=C/c1ccc(Br)cc1)N/N=C\c1ccc(Br)cc1	?	11µM*	2%	1%	-8%
c1ccc(-c2cc(-c3nnc4n3N=C(c3ccc5ccccc5c3)CS4)[nH]n2)cc1	0%	?	?	2%	11µM*
Cc1cc(C)n(C(N)=NC(=O)c2ccc([N+](=O)[O-])cc2)n1	2.5µM*	?	?	2.8µM*	.
CCOC(=O)CSc1nc2sc3c(c2c(=O)n1-c1ccccc1)CCC(C(C)(C)C)C3 (configuration not stated)	.	4%	.	.	6%
COc1ccc(OCc2nc3ccccc3n2Cc2ccc(C(C)(C)C)cc2)cc1	.	9.5µM*	.	.	11µM*
SMILES	Rab9 prom act	FLuc modulator	ELG1 genotox	NPC1 promoter act	SMN2 splice up
COc1ccc(-c2nnc(SCC(=O)Nc3ccc(Cl)cc3)s2)cc1	.	-17%	.	.	.
COc1ccc(C(C)=O)cc1COC(=O)CCC(=O)N(CC(C)C)c1c(N)n(CC(C)C)c(=O)[nH]c1=O	9%	-1%	-6%	10%	.
Cc1cc(C)cc(OCC(=O)Nc2cc(C)on2)c1	-3%	2%	3%	-14%	.
CCOc1ccc(CNn2nnnc2N)cc1	4%	-1%	5%	2%	-34%
O=C(NCC(c1ccc2c(c1)OCO2)N1CCOCC1)c1ccccc1 (configuration not stated)	.	-1%	.	.	.
O=C(Nc1nccs1)c1ccc(COc2ccc(Cl)cc2)o1	.	?	.	.	-4%
Cc1ccccc1Cn1c(SCc2ccc(C(=O)N3CCCCC3)cc2)nc2ccncc21	.	?	.	.	-64%
CC(NC(=O)c1sc2ccccc2c1Cl)C1CCCO1 (configuration not stated)	?	9.5µM*	?	?	11µM*
COC(=O)c1ccc(-c2nc3cc(N)ccc3o2)cc1	?	1.2µM*	?	22%	?
COc1ccc2c(c1)CCc1c(C(=O)NCCN3CCOCC3)noc1-2	-3%	-16%	2%	-1%	-6%
COc1ccc(C(C#N)=C2C=CC(=NO)C=C2)cc1	0%	17µM*	-4%	-1%	.
C[C@@H]1CN(S(=O)(=O)c2ccc3c(c2)OCCO3)CCN1S(=O)(=O)c1c(F)cccc1F	.	.	-1%	.	.
O=C(/C=C/c1ccc([N+](=O)[O-])cc1)Nc1cccc(S(=O)(=O)NC2=NCCCCC2)c1	.	.	-9%	.	.
Cc1cc(Br)c(NC(=O)COn2nnc3ccc(S(C)(=O)=O)cc32)c(Br)c1	2%	-3%	1%	-2%	-17%
O=C(COC(=O)c1cccc(-n2cnnn2)c1)c1ccc(F)cc1	2.8µM*	17µM*	?	3.2µM*	.
O=[N+]([O-])c1ccc(Cl)c(S(=O)(=O)Nc2cccc(-c3ccc(N4CCCC4)nn3)c2)c1	23%	15µM*	13%	17%	.
Cc1cc(/C=C2\C(=N)N3N=C(C(C)C)SC3=NC2=O)c(C)n1Cc1ccccc1	-5%	0%	2%	1%	.
CN(C)c1ccc(C(=O)c2ccc(O)cc2O)cc1	21%	11µM*	?	?	?
CCN(CC(=O)Nc1ccc(NC(C)=O)cc1)C(=O)c1sc2nc3n(c(=O)c2c1C)CCC3	-17%	?	1%	-2%	.
COc1ccc(NC(=O)C(C)n2c(C)c3cnn(-c4ccccc4)c(=O)c3c2C)cc1Cl (configuration not stated)	.	-7%	.	.	-13%
N#CCCSCc1ccc2oc(C(=O)O)cc2c1	-7%	?	3%	-1%	.
CCc1ccccc1NC(=O)C1CCCN(c2cnccn2)C1 (configuration not stated)	.	-3%	.	.	-8%
COC(=O)c1ccc(C(=O)Nc2ccc3nc(-c4ccncc4)[nH]c3c2)cc1	-5%	-5%	-1%	-6%	.
N#CCSc1nc(-c2ccccc2)nc2ccccc12	-2%	?	-3%	-3%	.
